# 697 NFkB inh: lowers PMA/ionomycin-induced NF-kB signal in 697 B cells; inhibition, % at 4 µM; 697 B-cell NF-kB luciferase reporter, 16 h; hit rate 0.33% among 330,000; in the data active = inhibition above about 35%
# TMEM16A inh: mouse TMEM16A channel inhibition, primary screen; Q8BHY3; HEK293 TMEM16A/YFP iodide influx fluorescence, ionomycin; normalized B-score (activity score, 25-100; higher = stronger inhibition) at 10 µM; hit rate 1.2% among 310,000; AID 588511;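 active = ratio plate-corrected score three or more library SD toward inhibition, starting fluorescence score within five deviations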;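 also: score derived from kinetic fluorescence span divided by baseline fluorescence per well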
# Target sequence (Q8BHY3 whole entry, looked up): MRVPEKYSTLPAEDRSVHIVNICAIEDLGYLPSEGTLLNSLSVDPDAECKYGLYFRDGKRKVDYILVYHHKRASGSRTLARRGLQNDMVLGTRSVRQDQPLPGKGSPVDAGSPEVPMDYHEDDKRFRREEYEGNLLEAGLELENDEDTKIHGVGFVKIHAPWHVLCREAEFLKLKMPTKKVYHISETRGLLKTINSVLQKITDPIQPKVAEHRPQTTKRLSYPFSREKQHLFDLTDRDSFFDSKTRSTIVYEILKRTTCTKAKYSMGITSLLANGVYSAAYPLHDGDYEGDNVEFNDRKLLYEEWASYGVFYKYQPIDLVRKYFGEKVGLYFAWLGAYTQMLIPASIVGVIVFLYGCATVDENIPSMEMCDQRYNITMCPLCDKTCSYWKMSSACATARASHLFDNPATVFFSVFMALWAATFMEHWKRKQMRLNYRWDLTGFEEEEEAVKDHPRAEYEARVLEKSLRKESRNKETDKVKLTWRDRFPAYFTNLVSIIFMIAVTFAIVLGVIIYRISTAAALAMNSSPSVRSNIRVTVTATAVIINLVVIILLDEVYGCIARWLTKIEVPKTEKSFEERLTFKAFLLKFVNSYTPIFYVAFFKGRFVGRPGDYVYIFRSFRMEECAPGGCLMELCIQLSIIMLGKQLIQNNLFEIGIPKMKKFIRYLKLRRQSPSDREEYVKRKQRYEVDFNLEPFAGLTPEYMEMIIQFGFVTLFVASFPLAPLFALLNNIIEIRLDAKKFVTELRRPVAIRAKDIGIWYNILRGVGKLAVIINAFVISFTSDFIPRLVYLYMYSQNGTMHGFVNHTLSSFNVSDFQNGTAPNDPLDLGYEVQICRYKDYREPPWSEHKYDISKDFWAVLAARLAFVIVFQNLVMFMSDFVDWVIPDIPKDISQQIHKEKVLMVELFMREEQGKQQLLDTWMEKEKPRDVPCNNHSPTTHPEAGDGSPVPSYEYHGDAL
# aSyn 5UTR inh: MLPCN primary screen, SNCA 5' untranslated region. alpha-synuclein 5'UTR reporter, inhibitor activity. inhibition, % (tested at 7.5 µM). hit rate 0.82% among 300,000; in the data active = inhibition above about 60%;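 also: H4 neuroglioblastoma cells stably carrying SNCA 5'UTR luciferase fusion; 0% = DMSO wells and 100% = positive control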
# Jurkat NFkB inh: inhibitors of the PMA/ionomycin-induced NF-kB reporter in Jurkat cells; PMA/ionomycin-induced NF-kB luciferase reporter, luminescence; inhibition, % at 4 µM; hit rate 0.53% among 330,000; in the data active = inhibition above about 50%
# TMEM16A act: activators or potentiators of mouse TMEM16A chloride channel; Q8BHY3; HEK293 TMEM16A/YFP-H148Q/I152L, iodide quench fluorescence; active compounds read low; B-score at 10 µM; hit rate 0.3% among 340,000;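 active = fluorescence-ratio B-score plate-corrected deviation score at least 3 library SD below zero, with starting fluorescence score within 5 deviations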;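 also: channel opened by trigger with iodide after compound preincubation; score built on the fluorescence ratio of max minus min over baseline; more negative score means more quench and so TMEM16A activation or potentiation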
# KLF5 inh: inhibitors of KLF5 expression; AID 1700; inhibition, % at 5 µM; DLD-1 KLF5 promoter-luciferase reporter, luminescence; hit rate 0.23% among 290,000;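 active = inhibition above a per-plate limit of that plate's mean compound inhibition plus 3 SD, cut at about 60% in these data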;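 also: 0% = DMSO wells and 100% = LY294002 at 200 µM; higher means less KLF5 promoter-driven luciferase light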
# Jurkat NFkB conf: inhibitors of the PMA/ionomycin-induced NF-kB reporter in Jurkat cells, retest | shares compounds with Jurkat NFkB inh | Jurkat NF-kB luciferase, 16 h | inhibition, % at 4 µM | hit rate 27% among 2,700 | AID 435020;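 active = inhibition reaching about 45% at 4 µM in either replicate, limit read from the data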;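 also: plate controls were PMA/ionomycin stimulated DMSO wells for no effect and unstimulated DMSO wells for full effect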
# An asterisk follows results filed as active; i = inactive; nt = no result given. Sampled rows, rich in hits. Any-hit rate of the full collection: about 2.5%.
SMILES,697 NFkB inh,TMEM16A inh,aSyn 5UTR inh,Jurkat NFkB inh,TMEM16A act,KLF5 inh,Jurkat NFkB conf
Cc1ccc(Cl)cc1-n1c(O)c(C=NCCCN2CCOCC2)c(=O)[nH]c1=O,19,i,4,12,i,-2,nt
CCC(C)C(=O)N[C@@H](c1ccccc1)[C@@H](O)C(=O)O[C@H]1C[C@@]2(O)[C@@H](OC(=O)c3ccccc3)C3[C@](C)(C(=O)[C@H](OC(C)=O)C(=C1C)C2(C)C)[C@@H](O)C[C@H]1OC[C@@]31OC(C)=O (some centres undefined),-6,i,103*,72*,i,56,68*
C=C(C)[C@@]12OC3(c4ccccc4)O[C@@H]1C1[C@@H]4O[C@]4(CO)[C@@H](O)[C@]4(O)C(=O)C(C)=C[C@H]4[C@@]1(O3)[C@H](C)[C@H]2OC(=O)/C=C/C=C/c1ccccc1 (some centres undefined),-49,i,-16,81*,i,nt,48
CC(=O)O/C(=C1\CC2C3CC=C4CC(OC(C)=O)CCC4(C)C3CCC2(C)C1=O)C(F)(F)F (centres undefined),nt,nt,nt,nt,i,nt,nt
Cc1ccc(-c2cc(-c3ccccc3)cc(-c3ccccc3)[n+]2-c2ccccc2)cc1,-12,100*,85*,54*,i,nt,31
COc1ccc(CCNCc2sccc2C)cc1,-20,i,-13,2,i,-53,nt
CC/C=C/CC(=O)N[C@@H](c1ccccc1)[C@@H](O)C(=O)O[C@H]1C[C@@]2(O)[C@@H](OC(=O)c3ccccc3)C3[C@](C)(C(=O)[C@H](OC(C)=O)C(=C1C)C2(C)C)[C@@H](O)C[C@H]1OC[C@@]31OC(C)=O (some centres undefined),-15,i,77*,66*,i,49,63*
CC1=CC(=C2C(=O)NC(=S)NC2=O)C=C(C(F)(F)F)N1CCc1ccccc1,-54,i,1,50*,nt,-36,14
CCC(=O)c1cn(Cc2ccccc2)c2ccccc12,10,i,14,2,i,-33,nt
O=c1[nH]c(=O)n(Cc2ccc(F)cc2)c(O)c1/C=N/Nc1ccccc1,-5,i,-10,-5,i,-6,nt
Cn1ncnc2c(=O)n(C)c(=O)nc1-2,14,25*,98*,55*,i,nt,99*
CCOC(=O)c1ccccc1C(=O)OCC,4,i,-6,9,i,nt,nt
COC(=O)[C@]12OC[C@]34C([C@@H](O)[C@@H]1O)[C@]1(C)CC(=O)C(O)=C(C)[C@@H]1C[C@H]3OC(=O)[C@H](O)[C@@H]24 (some centres undefined),-30,i,16,66*,i,nt,86*
CC[C@@H]1C=CC=CC[C@H](C)[C@@H](O)[C@@H](C)C(=O)[C@H](C)[C@@H](O)[C@H](C)C(=O)[C@H](C)[C@@H](O)[C@H](C)C=CC(=O)O[C@H]2[C@@H](C)[C@@H](CC1)O[C@@]1(CC[C@@H](C)[C@@H](C[C@H](C)O)O1)[C@@H]2C,17,i,36,53*,nt,nt,35
CN(C)c1ccc(-[n+]2c(-c3ccccc3)cc(-c3ccccc3)cc2-c2ccccc2)cc1,-28,nt,84*,99*,i,60,62*
COc1cccc(NP(=O)(Oc2ccccc2)Oc2ccccc2)c1,-51,i,47,62*,i,6,16
Cc1cc(N(CCCl)CCCl)ccc1C=Cc1ccncn1,nt,nt,nt,nt,i,nt,nt
CCC1C2CC3C4N(C)c5ccccc5C45CC(C2C5O)N3[C@@H]1O (some centres undefined),15,i,10,5,i,-23,nt
Cc1nc(CCl)cc(=O)[nH]1,11,i,-22,6,i,-14,nt
Cc1ccc(-c2cc(-c3ccc(C)cc3)[n+](-c3ccccc3)c(-c3ccc(C)cc3)c2)cc1,-45,100*,76*,97*,i,nt,86*
COC(=O)C[C@]1(C(=O)OC)CN(C#N)N(c2ccc(Cl)cc2)C12c1ccccc1-c1ccccc12,-26,i,96*,97*,i,37,77*
Cc1ccc(-n2c(O)c(C=NCc3ccco3)c(=O)[nH]c2=S)cc1C,5,i,-33,-2,i,1,nt
COc1ccc2c(c1)/C(=C/c1cnc[nH]1)C(=O)N2,-182,i,-62,55*,i,35,42
O=C1NC(=O)C(Nc2ccccc2)C(=O)N1,nt,nt,nt,nt,i,nt,nt
COc1ccccc1C1=NCc2nnc(C)n2-c2ccc(Cl)cc21,-3,i,-30,-4,i,-40,nt
SMILES,697 NFkB inh,TMEM16A inh,aSyn 5UTR inh,Jurkat NFkB inh,TMEM16A act,KLF5 inh,Jurkat NFkB conf
O=c1c2ccccc2nc(/C=C/c2ccc([N+](=O)[O-])o2)n1-c1ccc(O)cc1,-221,nt,100*,91*,i,-31,67*
CCCCCC(=O)N[C@@H](c1ccccc1)[C@@H](O)C(=O)O[C@H]1C[C@@]2(O)[C@@H](OC(=O)c3ccccc3)C3[C@](C)(C(=O)[C@H](O)C(=C1C)C2(C)C)[C@@H](OC1OCC(O)C(O)C1O)C[C@H]1OC[C@@]31OC(C)=O (some centres undefined),-20,i,7,41,i,17,nt
CC12CC[C@H]3[C@@H](CCC4(O)C[C@H](O)CCC34/C=N/NC(=O)c3ccccc3Cl)C1(O)CCC2C1=CC(=O)OC1 (some centres undefined),-5,i,8,-3,i,-38,nt
COc1cc2c(cc1O)[C@@H]1Cc3ccc(OC)c(O)c3CN1CC2,8,i,nt,58*,i,nt,27
Cc1ccc(-c2cc(-c3ccc(C)cc3)[n+](C)o2)cc1,nt,i,-2,nt,i,-16,nt
CC(C)=CCOc1c2occc2cc2ccc(=O)oc12,-19,i,13,-9,i,8,nt
CCCCCCn1c(O)c(C=NC2CCN(Cc3ccccc3)CC2)c(=O)[nH]c1=O,-55,i,15,22,i,2,nt
CC1C=CCCC12C(=O)NC(=O)NC2=O (centres undefined),nt,nt,nt,nt,i,nt,nt
C[C@]12CC[C@H]3[C@@H](CC[C@]4(O)C[C@@H](O)CC[C@]34C=O)[C@@]1(O)CC[C@@H]2C1=CC(=O)OC1,-53,i,nt,98*,i,nt,86*
Cc1cc(C)n2nc(SC(C)C(=O)N3CCC4(CC3)OCCO4)nc2n1 (centres undefined),-2,i,11,9,i,-31,nt
